Assay results: article PMC4336329 (PLoS ONE, 2015)
The whole screen tested about 310,000 compounds, of which about 14,000 (4.5%) showed an effect of 50% or more. Effects have a minus sign here. Many of the other results were omitted from the sample, so strong results are more common in it than they were.

Target: human ether-à-go-go-related gene (hERG) potassium channel (human, UniProt Q12809)
Assay: primary screen, population patch clamp on CHO cells stably expressing hERG; higher = less effect of the substance
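Also: peak tail current of the secondary pulse compared with the same well before compound.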

Chain of human ether-à-go-go-related gene (hERG) potassium channel (Q12809 whole entry, looked up): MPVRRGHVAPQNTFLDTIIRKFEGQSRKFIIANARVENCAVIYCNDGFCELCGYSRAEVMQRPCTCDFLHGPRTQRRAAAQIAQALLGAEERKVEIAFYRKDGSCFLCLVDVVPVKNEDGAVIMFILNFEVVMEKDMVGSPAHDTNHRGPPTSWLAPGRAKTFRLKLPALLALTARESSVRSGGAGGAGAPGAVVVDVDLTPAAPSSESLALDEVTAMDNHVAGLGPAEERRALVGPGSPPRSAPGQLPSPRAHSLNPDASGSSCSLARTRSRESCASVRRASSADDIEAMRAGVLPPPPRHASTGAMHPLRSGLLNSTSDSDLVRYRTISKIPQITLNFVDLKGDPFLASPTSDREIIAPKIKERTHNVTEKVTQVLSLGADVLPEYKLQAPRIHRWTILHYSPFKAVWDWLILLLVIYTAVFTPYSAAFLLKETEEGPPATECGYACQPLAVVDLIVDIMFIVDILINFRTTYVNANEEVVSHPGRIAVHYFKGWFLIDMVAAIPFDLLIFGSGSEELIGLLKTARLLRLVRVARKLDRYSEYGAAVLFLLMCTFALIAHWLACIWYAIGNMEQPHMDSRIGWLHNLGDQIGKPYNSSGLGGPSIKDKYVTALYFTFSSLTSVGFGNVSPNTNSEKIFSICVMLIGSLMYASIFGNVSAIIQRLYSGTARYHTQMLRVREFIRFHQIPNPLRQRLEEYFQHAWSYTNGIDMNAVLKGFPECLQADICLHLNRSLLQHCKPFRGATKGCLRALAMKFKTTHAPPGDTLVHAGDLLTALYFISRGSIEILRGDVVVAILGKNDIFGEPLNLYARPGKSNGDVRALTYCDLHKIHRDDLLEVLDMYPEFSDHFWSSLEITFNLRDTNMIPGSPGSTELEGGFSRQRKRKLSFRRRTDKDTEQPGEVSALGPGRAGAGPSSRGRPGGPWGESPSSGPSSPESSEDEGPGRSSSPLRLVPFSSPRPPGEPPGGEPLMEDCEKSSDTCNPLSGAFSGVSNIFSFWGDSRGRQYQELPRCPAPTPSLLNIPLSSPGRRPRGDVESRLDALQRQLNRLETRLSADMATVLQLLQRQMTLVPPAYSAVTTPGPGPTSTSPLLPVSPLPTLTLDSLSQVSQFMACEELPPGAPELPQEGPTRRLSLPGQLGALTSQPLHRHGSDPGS

Row | SMILES | hERG current change (%, negative = inhibition) at 10uM
1 | CCOC(=O)C1=CN(CC2CCCO2)C=C(C(=O)OCC)C1c1ccccc1C(F)(F)F (stereo not shown) | -64.7%
2 | COc1cccc(N2CCN(C(=O)c3cc(C)oc3C)CC2)c1 | 6.8%
3 | Fc1ccc(N2CN(Cc3cccnc3)CNC2=S)cc1 | 10.7%
4 | CCC(C)(C)n1nnnc1C(C(C)C)N1CCSCC1 (stereo not shown) | -61.6%
5 | Cn1c(C(=O)NCc2cccnc2)cc2sccc21 | -10.2%
6 | Cc1ccccc1Nc1c([N+](=O)[O-])ccc2c1=NC1(CCCCC1)N=2 | -16.6%
7 | CC1CCN(c2c(NCC3CCC(C(=O)N4CCCC(C)C4)CC3)c(=O)c2=O)CC1 (stereo not shown) | 2.75%
8 | O=C(C1CCCN1S(=O)(=O)c1cccc2cccnc12)N1CCN(c2ccccc2)CC1 (stereo not shown) | -45%
9 | O=C1C=C(c2cccc(CO)c2)C[C@@H](c2ccc(F)cc2)C1 | -45.3%
10 | Cc1noc(C(=O)Nc2ccc(F)c(Cl)c2)c1Cl | 8.86%
11 | COc1ccc(C2C=C(c3cccs3)Nc3nc(CCCO)nn32)cc1 (stereo not shown) | -57.9%
12 | CCCCN(CC)CCCNC(=S)Nc1ccc2nc(N3CCN(C)CC3)cc(C)c2c1 | 5.19%
13 | CN=c1sc2ccccc2n1CC(O)COc1ccccc1 (stereo not shown) | -57.5%
14 | O=C(NCCN1CCOCC1)c1ccc(CS(=O)(=O)c2ccc(Br)cc2)o1 | -2.9%
15 | COc1ccc(NC(=O)CN(C)CCOc2ccc(Cl)cc2)cc1OC.O=C(O)C(=O)O | -17.4%
16 | COC(=O)CN(c1nc(C)cc(OC)n1)S(=O)(=O)c1ccc(C)cc1 | -8.25%
17 | CCOC(=O)C1(CCOc2ccccc2)CCN(Cc2ccc(O)c(OC)c2)CC1 | -75.4%
18 | Cc1ccccc1C(=O)NC(=S)NCCC1=CCCCC1 | 13.4%
19 | O=C(NCCCN1CCC(Cc2ccccc2)CC1)C1CCN(S(=O)(=O)N2CCC3(CC2)OCCO3)CC1 | -42.7%
20 | Fc1ccc(CNCc2ccc(Br)cc2)cc1 | -28.5%
21 | Cc1cc(NC(=O)/C=C\C(=O)O)c([N+](=O)[O-])cc1C | 11.6%
22 | Cn1cnc([N+](=O)[O-])c1SCC(O)CCl (stereo not shown) | 15.9%

Row | SMILES | hERG current change (%, negative = inhibition) at 10uM
23 | Cc1ncsc1C(=O)N1N=C2/C(=C/c3ccccc3)CCCC2C1c1ccccc1 (stereo not shown) | -0.298%
24 | CCc1ccc(NC(=S)NCc2ccccc2)cc1 | 3.91%
25 | CCOC(=O)C(C)Oc1c(Br)cc(C2NC(=O)NC(C)=C2C(C)=O)cc1OCC (stereo not shown) | 3.1%
26 | CC1CCCN(CCCNC(=O)c2cc3c(Cl)nc4ccccc4c3s2)C1 (stereo not shown) | -55.6%
27 | COc1ccc(Cl)cc1NC(=S)NCCc1ccc(S(N)(=O)=O)cc1 | 5.52%
28 | O=C(O)CCCCCCCCc1cn(CCc2c[nH]c3ccccc23)nn1 | 4.49%
29 | Cc1ccc(NC(=O)Nc2c(C)n(C)n(-c3ccccc3)c2=O)cc1C | 13.1%
30 | O=C1c2ccccc2C(=O)N1CNc1ccccc1 | 18.7%
31 | COc1ccc2sc3ccccc3c(=O)c2c1 | -10.1%
32 | O=C(O)C1(c2ccccc2)CCN(S(=O)(=O)c2cccs2)CC1 | 5.95%
33 | C[n+]1c2n(c3ccccc31)N=C(c1ccccc1)CS2.[Br-] | -47.3%
34 | COc1ccccc1N(CC(=O)N1CCN(c2ccccc2)CC1)S(=O)(=O)c1ccc(C)cc1 | 17.5%
35 | CN(CC(O)COCc1ccccc1F)C1CCCCC1 (stereo not shown) | -14.6%
36 | Brc1ccc(-c2cn3c(n2)CCc2ccc4cccnc4c2-3)cc1 | 12.5%
37 | CCOC(=O)c1ccc(NC(=O)c2nc[nH]c2C(=O)N2CCN(c3ccccc3)CC2)cc1 | 3.29%
38 | O=C(CSc1ccc2nnc(-c3cccnc3)n2n1)Nc1ccccc1 | -17.8%
39 | CCn1c(Cc2ccccc2)nnc1SCC(=O)OC(C)C | 0.117%
40 | CCC(=O)OC1(C)C(=O)C2=COC(c3ccc(OC)cc3)=CC2=C(Br)C1=O (stereo not shown) | 1.2%
41 | COc1ccc(S(=O)(=O)N2CCCCCC2)cc1C(=O)N1CCN(c2ccccc2O)CC1 | -70.6%
42 | COc1cccc(C2NC(=O)NC(C)=C2C(=O)Nc2ccc(C)cc2)c1OC (stereo not shown) | -6.16%
43 | CCn1c2ccccc2c2cnc(N=CN(C)C)c(C#N)c21 | -24%
